The results in this text go back to PubChem BioAssay (Tox21).

Assay [1] can be described thus: qHTS assay to identify small molecule antagonists of the thyroid receptor (TR) signaling pathway - cell viability counter screen (AID 743064). Note: nearly all actives have a fitted effect of over 50% in size. Note: potency is the fitted concentration of half-maximal effect. The essentials:
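Viability of T3-stimulated (1 nM final) GH3.TRE-Luc cells is measured by CellTiter-Fluor fluorescence after 23.5 h compound exposure at 37 °C plus 30 min reagent incubation.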

Assay [2] can be described thus: qHTS assay to identify small molecule antagonists of the thyroid receptor (TR) signaling pathway (AID 743065). Note: nearly all actives have a fitted effect of over 55% in size. Note: potency is the fitted concentration of half-maximal effect. The method, boiled down:
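GH3.TRE-Luc rat pituitary cells (two TREs driving luciferase) were dosed with compound, then stimulated with 1 nM T3 (final) for 23.5 h at 37 C. ONE-Glo luminescence was the read-out, with CellTiter-Fluor fluorescence as the cytotoxicity counter-screen.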

Assay [3] relates to thyroid hormone receptor (rat, GH3 cells). Put plainly: qHTS assay to identify small molecule agonists of the thyroid receptor (TR) signaling pathway (AID 743066; calls by dose curve; note: potency is the fitted concentration of half-maximal effect).
Assay [4] addresses Estrogen receptor (Homo sapiens) (UniProt P03372). Briefly: qHTS assay to identify small molecule antagonists of the estrogen receptor alpha (ER-alpha) signaling pathway (AID 743069; active = well fitted curve in the direction sought with a large enough effect in the signal ratio in the repeat runs, not every such curve was filed as active; inconclusive = weak or mixed curves, or effect the other way; inactive = no such curve, though single readings can be large or run the other way; the % refers to the signal ratio). The method, boiled down:
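In this cell-based reporter format, GripTite HEK293 cells harbouring ER-alpha-UAS-bla were grown overnight with 2% charcoal-stripped FBS, dosed with DMSO-dissolved compounds, then challenged with 17beta-estradiol. After 18 hr at 37C, beta-lactamase activity was detected by FRET fluorescence.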

Assay [5] is described as follows: qHTS assay to identify small molecule antagonists of the estrogen receptor alpha (ER-alpha) signaling pathway - cell viability counter screen (AID 743074; calls by dose curve; note: nearly all actives have a fitted effect of over 45% in size).
Assay [6] concerns the target Estrogen receptor (Homo sapiens) (UniProt P03372). Put plainly: qHTS assay to identify small molecule agonists of the estrogen receptor alpha (ER-alpha) signaling pathway (AID 743075; calls by dose curve; note: potency is the fitted concentration of half-maximal effect).
For assay [7] the target is unchanged. Briefly: qHTS assay to identify small molecule agonists of the estrogen receptor alpha (ER-alpha) signaling pathway using the BG1 cell line (AID 743079). Note: nearly all actives have a fitted effect of over 20% in size. Note: potency is the fitted concentration of half-maximal effect. Particulars: BG1Luc4E2 cells, ERE-luciferase agonist, 22 h; activation: at 70.3 µM (top of the series) unless noted.
The nature of assay [8]: qHTS assay to identify small molecule antagonists of the estrogen receptor alpha (ER-alpha) signaling pathway using the BG1 cell line - cell viability counter screen (AID 743081).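 Note: compound given together with 17beta-estradiol as the ER stimulus; nearly all actives have a fitted effect of over 45% in size.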
The target in another assay is Aromatase (Homo sapiens) (UniProt P11511). Briefly: qHTS assay to identify aromatase inhibitors (AID 743083). Note: nearly all actives have a fitted effect of over 55% in size.
Chain of Aromatase (Homo sapiens) (P11511 whole entry, looked up): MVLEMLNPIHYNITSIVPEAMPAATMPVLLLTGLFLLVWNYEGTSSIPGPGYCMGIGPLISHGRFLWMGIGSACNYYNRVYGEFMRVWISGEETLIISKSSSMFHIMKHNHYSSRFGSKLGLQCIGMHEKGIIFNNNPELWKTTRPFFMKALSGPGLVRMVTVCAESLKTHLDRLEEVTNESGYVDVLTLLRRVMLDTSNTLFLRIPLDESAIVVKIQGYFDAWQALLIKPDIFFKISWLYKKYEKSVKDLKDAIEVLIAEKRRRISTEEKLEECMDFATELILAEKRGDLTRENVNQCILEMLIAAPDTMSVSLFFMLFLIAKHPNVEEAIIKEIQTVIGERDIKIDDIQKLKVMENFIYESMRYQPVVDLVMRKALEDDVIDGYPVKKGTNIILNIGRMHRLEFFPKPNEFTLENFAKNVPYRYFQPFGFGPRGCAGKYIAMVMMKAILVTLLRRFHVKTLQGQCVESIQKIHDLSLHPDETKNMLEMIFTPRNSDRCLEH
Assay [9] is described as follows: qHTS assay to identify small molecule antagonists of the estrogen receptor alpha (ER-alpha) signaling pathway using the BG1 cell line (AID 743080; calls by dose curve;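 note: BG1 cells stimulated with 17beta-estradiol alongside compound; nearly all actives have a fitted effect of over 25% in size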). The essentials: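 BG1-Luc-4E2 cells (endogenous full-length ER-alpha, stable 4×ERE-luciferase) were starved 5 days in phenol-red-free medium with 10% charcoal-stripped FBS, plated 24 h, then given compound plus 17beta-estradiol for 21.5 h at 37 C; ONE-Glo luminescence read after 30 min.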

Values joined by “and” are separate entries in the source; they are usually repeats but may differ in a detail not shown here. Equal entries are not always repeated. Some structures have more than one record in an assay (separate samples or runs), and their calls can disagree. Active and inactive are the calls of the source. Unless noted, calls come from the whole dose curve; as a rule, active = well fitted curve in the direction sought with a large enough effect in the repeat runs; inconclusive = weak or mixed curves; inactive = no such curve, though single readings can be large; an effect the other way counts as inactive or inconclusive.

Chain of Estrogen receptor (Homo sapiens) (P03372 whole entry, looked up): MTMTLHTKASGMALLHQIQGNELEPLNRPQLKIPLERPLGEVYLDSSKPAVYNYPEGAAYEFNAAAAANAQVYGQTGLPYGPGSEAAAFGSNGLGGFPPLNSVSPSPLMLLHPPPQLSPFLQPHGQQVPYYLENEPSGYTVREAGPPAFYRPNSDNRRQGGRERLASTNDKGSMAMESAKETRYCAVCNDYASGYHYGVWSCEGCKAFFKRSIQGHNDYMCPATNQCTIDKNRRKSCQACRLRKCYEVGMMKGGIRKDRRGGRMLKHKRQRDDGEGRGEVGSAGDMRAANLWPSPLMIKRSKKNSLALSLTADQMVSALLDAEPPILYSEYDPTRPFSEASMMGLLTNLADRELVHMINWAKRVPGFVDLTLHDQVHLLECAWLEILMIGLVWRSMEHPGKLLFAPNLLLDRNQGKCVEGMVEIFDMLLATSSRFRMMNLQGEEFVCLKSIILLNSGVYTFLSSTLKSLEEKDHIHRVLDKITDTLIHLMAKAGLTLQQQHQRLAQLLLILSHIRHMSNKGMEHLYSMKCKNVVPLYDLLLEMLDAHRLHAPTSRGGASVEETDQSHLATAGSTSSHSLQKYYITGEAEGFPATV

On to `COc1ccc(N)c(OC)c1`, for which the Potency result in assay [1], in assay [2], in assay [3], in assay [4], in assay [5] and in assay [6] was “inactive” in each case. Also, the Potency entry (in assay [7]; in assay [8]; with Aromatase (Homo sapiens)) was “inactive” each time.
On to `CS(=O)(=O)c1ccc(Cl)cc1`, for which the Potency result (in assay [1]; in [2]; in [3]; in assay [5]; in assay [8]; with Aromatase (Homo sapiens)) was “inactive” in each case.
Take `Cc1ccccc1Cl`: the Potency result in assay [1], in assay [2], in [3], in assay [4], in assay [5] and in assay [6] was “inactive” each time. In addition, the Potency result (in [7]; in [8]; in the assay with Aromatase (Homo sapiens)) was “inactive” each time.
As for `CC/C=C(\C(=O)N[C@@H]1C(=O)N2C(C(=O)OCOC(=O)C(C)(C)C)=C(COC(N)=O)CS[C@H]12)c1csc(N)n1`, the Potency result in assay [1], in [2], in assay [3], in assay [5], in [6] and in assay [7] was “inactive” throughout. Moreover, in the assay with Aromatase (Homo sapiens), the Potency entry is “inactive”.
As to `CCCCCC(C)=O`, the Potency entry (in [1]; in assay [2]; in [3]; in assay [5]; in assay [8]; in the assay with Aromatase (Homo sapiens)) was “inactive” each time.
On to `CC(=O)OCCC(C)C`, for which the Potency entry (in assay [1]; in assay [2]; in assay [3]; in assay [5]; in assay [8]; in the assay with Aromatase (Homo sapiens)) was “inactive” each time.
Take `CN1Cc2c(N)cccc2C(c2ccccc2)C1` (stereo unspecified): the Potency entry in [1], in assay [2], in assay [3], in assay [5] and in [8] was “inactive” throughout.
Consider `Cc1ccccc1C=O`, for which the Potency entry in assay [1], in assay [2], in [3], in assay [4], in assay [5] and in assay [6] was “inactive” each time. Further, the Potency result (in assay [7]; in assay [8]; with Aromatase (Homo sapiens)) was “inactive” each time.
Regarding `COC(=O)/C=C\C(=O)OC`, the Potency result in assay [1], in assay [2], in [3], in assay [5] and in assay [8] was “inactive” throughout.
Turning to `C=C(C)CC(C)(C)C`, the Potency entry in [1], in assay [2], in assay [3], in [5] and in assay [8] was “inactive” in each case.
`C=CC(C)(C)C`: the Potency result in [1], in [2], in assay [3], in [4], in assay [5] and in [6] was “inactive” throughout. The Potency entry (in assay [7]; in assay [8]; with Aromatase (Homo sapiens)) was “inactive” in each case.
For `C[Si](C)(C)N[Si](C)(C)C`, the Potency entry in [1], in [2], in assay [3], in assay [4], in [7] and in [9] was “inactive” each time. In addition, the Potency result (in assay [8]; with Aromatase (Homo sapiens)) was “inactive” throughout. In addition, in assay [6], the Potency was 86.4 nM [inconclusive] (active) and inactive.
Turning to `O=C1OC(=O)c2c(Cl)c(Cl)c(Cl)c(Cl)c21`, the Potency entry (in assay [1]; in [2]; in [3]; in [5]; in assay [8]; with Aromatase (Homo sapiens)) was “inactive” each time.
For the compound `CCCCCCCCO`, the Potency entry in [1], in assay [2], in assay [3], in assay [4], in assay [5] and in assay [6] was “inactive” each time. The Potency result (in [7]; in assay [8]; with Aromatase (Homo sapiens)) was “inactive” in each case.
In the case of `O=C(NCC1CCCCN1)c1cc(OCC(F)(F)F)ccc1OCC(F)(F)F` (stereo unspecified), the Potency was 29.8 µM (active) in assay [1] and 53.5 µM (active) in assay [2]. The Potency entry in [3], in assay [5] and in assay [8] was “inactive” in each case.
In the case of `NCCNCCNCCN`, the Potency result in assay [1], in assay [2], in [3], in [5] and in assay [8] was “inactive” throughout.
In the case of `Brc1ccc(Oc2ccc(Br)cc2)cc1`, the Potency result in [1], in assay [2], in assay [3], in [5] and in [8] was “inactive” throughout.
As to `C[n+]1ccn(CCO)c1`, the Potency result in [1], in [2], in assay [3], in assay [5], in assay [9] and in assay [8] was “inactive” in each case. For the same compound, the Potency entry with Aromatase (Homo sapiens) was “inactive”.
As to `Cc1cccc(C)c1[N+](=O)[O-]`, the Potency result (in [1]; in assay [2]; in assay [5]; in assay [8]; with Aromatase (Homo sapiens)) was “inactive” throughout. Moreover, the Potency entry in assay [3] was “inactive and 61.1 µM (active)”.
As for `CC(C)=CCC/C(C)=C/C=O`, the Potency entry in assay [1], in [2], in assay [3], in [4], in assay [5] and in [6] was “inactive” throughout. Moreover, the Potency result (in [7]; in assay [8]; with Aromatase (Homo sapiens)) was “inactive” in each case.
On to `Cc1cc(CC(=O)O)n(C)c1C(=O)c1ccc(Cl)cc1`, for which the Potency result (in [1]; in assay [2]; in [3]; in assay [5]; in [8]; with Aromatase (Homo sapiens)) was “inactive” in each case.
For the compound `Cc1cc(C)cc(O)c1`, the Potency result in assay [1], in assay [2], in assay [3], in assay [4], in assay [5] and in assay [6] was “inactive” throughout. Also, the Potency result (in assay [7]; in assay [8]; in the assay with Aromatase (Homo sapiens)) was “inactive” in each case.
As to `COc1c2ccoc2cc2oc(=O)ccc12`, the Potency result in assay [1], in [2], in [3], in [5], in assay [6] and in assay [7] was “inactive” in each case. The Potency result (in [8]; with Aromatase (Homo sapiens)) was “inactive” throughout.
In the case of `Cc1ccc(C)c(S(=O)(=O)O)c1`, the Potency result (in assay [1]; in assay [2]; in [3]; in assay [5]; in [8]; in the assay with Aromatase (Homo sapiens)) was “inactive” in each case.
For `CC(=O)OC[C@H]1O[C@@](COC(C)=O)(O[C@H]2O[C@H](COC(C)=O)[C@@H](OC(C)=O)[C@H](OC(C)=O)[C@H]2OC(C)=O)[C@@H](OC(C)=O)[C@@H]1OC(C)=O`, the Potency entry (in assay [1]; in [2]; in assay [3]; in [5]; in [8]; with Aromatase (Homo sapiens)) was “inactive” in each case.
Turning to `CC(COCC(C)OC(=O)c1ccccc1)OC(=O)c1ccccc1` (stereo unspecified), the Potency entry (in assay [1]; in assay [2]; in assay [3]; in assay [5]; in [8]; with Aromatase (Homo sapiens)) was “inactive” each time.
Consider `CC(C)(C)NC[C@H](O)COc1nsnc1N1CCOCC1`, for which the Potency entry in assay [1], in [2], in assay [3], in assay [5] and in assay [8] was “inactive” throughout.
As for `CCn1cc(C(=O)O)c(=O)c2cc3c(cc21)OCO3`, the Potency result (in [1]; in [2]; in [3]; in assay [5]; in [8]; with Aromatase (Homo sapiens)) was “inactive” in each case.
As to `Oc1ccc(Cc2ccccc2O)cc1`, the Potency result (in assay [1]; in [3]; in assay [5]; in assay [9]; in assay [8]; in the assay with Aromatase (Homo sapiens)) was “inactive” in each case. Besides, the Potency in assay [6] is 11.1 µM [inconclusive] (active) and 24.5 µM [inconclusive] (active); in assay [7], 9.81 µM (active) and 6.11 µM (active).
`CCN(CC)CCNC(=O)c1ccc(N)cc1`: the Potency result (in assay [1]; in assay [2]; in assay [3]; in assay [5]; in assay [8]; in the assay with Aromatase (Homo sapiens)) was “inactive” throughout.
`CC(=O)Nc1ccc(CC(=O)O)cc1`: the Potency result in assay [1], in assay [4], in [5], in assay [6], in assay [7] and in assay [9] was “inactive” each time. Moreover, the Potency result (in assay [8]; with Aromatase (Homo sapiens)) was “inactive” in each case.
